High-throughput results as filed in PubChem BioAssay.
Mtb betalactam = beta-lactam sensitization of Mtb H37Rv; 330,000 compounds, 0.27% hits; inhibition, % at 25 µM; AID 434955; M. tuberculosis H37Rv growth with meropenem, percent inhibition; call rule not given here;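 note: growth measured after seven days incubation then overnight dye step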
GDH-TPI counter = counter-screen for M. tuberculosis FBA inhibitors: GDH-TPI coupled enzymes. GDH-TPI coupled enzyme counterscreen, NADH absorbance. inhibition, % at 4.8 µM. 360,000 compounds, 1.2% hits; in the data active = inhibition above about 30%
FBA Mtb inh = inhibitors of M. tuberculosis fructose-bisphosphate aldolase; P9WQA3; purified M. tuberculosis FBA, fluorescence read-out; inhibition, % at 1 µM; 360,000 compounds, 2.3% hits; AID 588726; in the data active = inhibition above about 27%
UGM FP inh = Mtb UDP-galactopyranose mutase inhibition; inhibition, % at 10 µM; P9WIQ1; purified UGM, fluorescence polarization probe displacement; 320,000 compounds, 0.06% hits; AID 504406; in the data active = inhibition above about 10%, passing the limit was not always enough; inconclusive = no clear call, values can overlap the other calls
Rv3671c inh = inhibitors of M. tuberculosis serine protease Rv3671c. P9WHR9. 320,000 compounds, 0.048% hits. AID 2606. inhibition, % at 5.96 µM; in the data active = inhibition above about 38%;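 note: extracellular domain of Rv3671c used as enzyme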
Target sequence (P9WHR9 whole entry, looked up, the tested form may be a part): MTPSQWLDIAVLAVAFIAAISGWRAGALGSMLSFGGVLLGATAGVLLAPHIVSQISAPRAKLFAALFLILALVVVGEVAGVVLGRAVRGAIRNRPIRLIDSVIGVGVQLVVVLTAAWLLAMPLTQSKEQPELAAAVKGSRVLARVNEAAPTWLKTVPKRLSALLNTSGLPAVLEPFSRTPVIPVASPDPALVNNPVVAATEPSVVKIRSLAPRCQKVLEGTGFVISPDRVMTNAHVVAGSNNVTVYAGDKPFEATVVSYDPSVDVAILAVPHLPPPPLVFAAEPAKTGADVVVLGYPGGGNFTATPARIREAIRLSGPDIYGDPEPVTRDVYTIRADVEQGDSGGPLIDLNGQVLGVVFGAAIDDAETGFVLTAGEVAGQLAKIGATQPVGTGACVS
Each line names hits and unclear results; the compound was inactive in the other large screens. Only some compounds are listed: those with a hit (about 3.5% of all), similar ones and a draw of the others.

CCCc1cc(NCCCN(C)C)n2c(nc3ccccc32)c1C#N	FBA Mtb inh 112
COc1cc(/C=C(\C#N)C(=O)Nc2cccc(C(=O)O)c2)ccc1OCc1ccc(F)cc1	GDH-TPI counter 36
COc1ccc(/C=C(\C#N)C(=O)NCC(c2ccc(F)cc2)N2CCOCC2)cc1 (stereo not drawn)	GDH-TPI counter 43
CCOc1cc(/C=N/NC(=O)c2cc3c(ccc4ccccc43)o2)ccc1O	GDH-TPI counter 44 (no result: Rv3671c inh)
CN(C)c1ccc(/C=N/NC(=O)CNC(=O)c2ccc3c(c2)OCCO3)cc1	GDH-TPI counter 39.8
Cc1cccc(/C=N/NC(=O)c2cc3c(s2)-c2ccccc2CC3)c1	GDH-TPI counter 33.6
COC(=O)Cc1cc(=O)oc2cc(OC)ccc12	FBA Mtb inh 118.5
C/C1=C\CCC2C(/C=C(\C)CC1)OC(=O)C2CN1CCCCC1 (stereo not drawn)	none
CCOc1ccc(NC2OC(C)C(O)C(O)C2O)c([N+](=O)[O-])c1 (stereo not drawn)	FBA Mtb inh 112
CC(C)c1ccccc1NC(=O)CC1(CC(=O)O)CCCC1	none
COc1cc(/C=C(\C#N)c2nc3ccccc3[nH]2)ccc1Oc1ccc([N+](=O)[O-])cn1	GDH-TPI counter 32
CCn1c2ccccc2c2cc(/C=N/NC(=O)c3cccc(C)c3)ccc21	Mtb betalactam inconclusive
COc1ccc(/C=N/N=C2/NC(=O)C(CC(=O)O)S2)cc1OCc1ccc(Cl)cc1Cl (stereo not drawn)	GDH-TPI counter 34.7
O[C@@H]1COC(Nc2ccc(N=Nc3ccccc3)cc2)C[C@@H]1O (stereo partly drawn)	none (no result: GDH-TPI counter, FBA Mtb inh)
COc1cc(/C=C(\C#N)c2nc3ccc(C)cc3[nH]2)c([N+](=O)[O-])cc1OC	GDH-TPI counter 33
COc1cccc(C(NC(C)=O)c2nc(-c3cccc(C(C)C)c3)cs2)c1 (stereo not drawn)	none (no result: Mtb betalactam, UGM FP inh, Rv3671c inh)
Cc1cc(C)c(NC(=O)Cn2nnc(C(=O)NCc3ccco3)c2N)c(C)c1	GDH-TPI counter 33.1
CC1CN(C(=O)c2cc3cc(F)ccc3[nH]2)CC(C)O1 (stereo not drawn)	none (no result: Rv3671c inh)
CCOC(=O)Cc1csc(NC(=O)/C=C/c2ccc(Br)o2)n1	GDH-TPI counter 75
CCN(CC)C(=O)C1=C(C)N(CCC2=CCCCC2)C(=O)C(CC(=O)NCCCN(C)C)C1 (stereo not drawn)	none (no result: Mtb betalactam, UGM FP inh, Rv3671c inh)
CC(=O)c1ccc(OCCCCCCCOc2ccc(C(C)=O)cc2)cc1	none
COC(=O)c1sc2ccccc2c1C(=O)OC	none (no result: Mtb betalactam, UGM FP inh, Rv3671c inh)
CC1CCC(NC(=O)c2cc(C3CC3)nn2-c2ccccc2)CC1 (stereo not drawn)	FBA Mtb inh active
Cc1c(OC(C)C(=O)N2C[C@H]3C[C@@H](C2)c2cccc(=O)n2C3)ccc2c3c(c(=O)oc12)CCCC3 (stereo partly drawn)	none
Cc1ccc(OCC(O)CN2CCC(Cc3ccccc3)CC2)c(C)c1 (stereo not drawn)	none
COc1ccc(/C=C2\SC(=O)N(CC(=O)NCCCn3ccnc3)C2=O)cc1	GDH-TPI counter 43
COc1ccc(C2=CC(c3ccc(C)cc3)n3nnnc3N2)cc1 (stereo not drawn)	none
Cc1ccc(-c2c(C(=O)N/N=C/c3ccc4c(c3)OCO4)nnn2-c2nonc2N)cc1	GDH-TPI counter 42.6
COCCNC(=O)c1cnn2c(C(F)F)cc(-c3ccc(C)cc3)nc12	none
COc1ccc(/C=N/NC(=O)c2cccnc2)cc1	none
CNC(=S)N1N=C(c2cccs2)CC1c1ccc(OC)cc1 (stereo not drawn)	GDH-TPI counter 48
CCOc1ccc(-c2nc(S(=O)(=O)c3ccccc3)c(N3CCC(C(N)=O)CC3)o2)cc1	none
O=c1c2ccccc2nc(-c2ccc(F)cc2)n1NCc1ccccc1O	none
COC(CNC(=O)c1c[nH]c2ccc(S(=O)(=O)N(C)c3ccc(F)cc3)cc2c1=O)OC	none
CC(Sc1nnc(-c2ccccc2F)n1C1CC1)C(=O)NC(N)=O (stereo not drawn)	none
O=C1OCCN1C(=O)[C@H]1[C@H](c2ccc(F)cc2)C(c2ccc(F)cc2)=NN1c1ccc(Br)cc1	none
CCc1nn(CC(=O)NCCN2CCOCC2)c(=O)c2cc3c(OC)cccc3n12	FBA Mtb inh active
Nc1c2c(nc3ccccc13)CCN(Cc1ccccc1)C2	none
Oc1cc(NCc2cccnc2)ccc1-c1nc2ccccc2o1	GDH-TPI counter 63.5
COc1cc(C(=O)Nc2ccc(-c3nnc(-c4ccco4)o3)cc2)cc(OC)c1OC	none
COC(=O)CCS(=O)(=O)c1nc(-c2ccccc2)cc(C(F)(F)F)n1	none
COc1ccc2cc(C(=O)C3CCCN(C4CCOCC4)C3)ccc2c1 (stereo not drawn)	FBA Mtb inh 148.2
S=C(NCCN1CCOCC1)N/N=C/c1cccs1	GDH-TPI counter 34.7
Nc1c(C(=O)NCc2ccco2)c2nc3ccccc3nc2n1CCc1ccccc1F	FBA Mtb inh 70.3
O=C1N=C(N2CCCCC2)SC1=C1CCCCC1	none
COc1ccc(/C=N/N=C2/NC(=O)C(CC(=O)O)S2)cc1OCc1ccccc1Cl (stereo not drawn)	GDH-TPI counter 45.8
Cc1cccc(-c2nc3cc(NC(=O)C4CCCO4)ccc3o2)c1 (stereo not drawn)	FBA Mtb inh 114.2
Cc1ccc2nc3c(cc(C(=O)NCCc4ccccc4)c(=N)n3CCN3CCOCC3)c(=O)n2c1	FBA Mtb inh 188
CN1C2=NCCN2C(=O)c2ccccc21	none
N#CCCN(C(=O)COC(=O)c1cc(S(=O)(=O)N2CCOCC2)ccc1Cl)c1ccc(F)cc1	none
CC(=O)Nc1cc(C(=O)N(C)Cc2ccccc2)ccc1S(=O)(=O)c1ccc(C)cc1	none
COC(=O)c1cc(C(=O)OC)n(Cc2ccc(Cl)cc2Cl)n1	none
CCc1cc(=O)oc2cc(C)cc(OCC(=O)NCCCN3CCOCC3)c12	FBA Mtb inh 115.7
COc1ccc2[nH]c(C(=O)NCCN3CCCCC3)cc2c1	none (no result: GDH-TPI counter, FBA Mtb inh)
NS(=O)(=O)c1ccc(NC(=O)CCC(=O)O)cc1	none (no result: Mtb betalactam, UGM FP inh, Rv3671c inh)
O=S(=O)(Nc1nc2ccccc2nc1N1CCc2ccccc2C1)c1ccc(Br)cc1	FBA Mtb inh 126
CCOC(=O)Cc1cc(=O)n2[nH]c(-c3ccccc3)cc2n1	none
Cc1cccc(N=NC(=S)NNc2cccc(C)c2)c1	FBA Mtb inh active (no result: Mtb betalactam, UGM FP inh, Rv3671c inh)
CCCC1(C)Nc2ccccc2-c2nc3ccccc3n21 (stereo not drawn)	FBA Mtb inh 178.6
O=C(O)CCn1c(-c2ccccn2)nc2ccccc21	FBA Mtb inh 27
CCN(CC)c1ccc(CC2C(=O)N(C)C(=O)N(C)C2=O)cc1	FBA Mtb inh 41.6
COC(=O)CN1C(=O)N/C(=C/c2ccccc2OC)C1=O	none
N#Cc1c(N)nc2c(c1-c1cccs1)CCCC2	none
COc1ccc(/C=N/NC(=O)c2ccc[nH]2)cc1	GDH-TPI counter 32
COc1ccc2[nH]c(C(=O)Nc3ccc(F)cc3Br)cc2c1	GDH-TPI counter 32.4
Fc1ccc(C2=CC(c3ccco3)n3ncnc3N2)cc1 (stereo not drawn)	FBA Mtb inh 113.3
N#Cc1nc(Cc2cccc3ccccc23)oc1NCc1ccco1	none
CCOc1cccc2cc(-c3csc(NC(=O)CCC(=O)NCCN4CCCCC4C)n3)c(=O)oc12 (stereo not drawn)	GDH-TPI counter 34.1
C=CCOc1ccc(CC2C(=O)N(C)C(=O)N(C)C2=O)cc1	none
